Laboratory results: the supplement of paper PMC3334620
The full ranking holds about 33,000 sequences; the median of “E-score (-0.5 to 0.5)” is about -0.021, and the highest 2% start at about 0.32. For the sample, the highest values were picked, then their nearest neighbours and some sequences at random.

molecular target: T1, Zap1 (UniProt P47043); experiment: PBM E-score (8-mer binding enrichment) (E-score (-0.5 to 0.5)); higher = stronger / more preferred TF binding; settings: protein concentration: 200 nM; construct: GST-full length
T1 sequence: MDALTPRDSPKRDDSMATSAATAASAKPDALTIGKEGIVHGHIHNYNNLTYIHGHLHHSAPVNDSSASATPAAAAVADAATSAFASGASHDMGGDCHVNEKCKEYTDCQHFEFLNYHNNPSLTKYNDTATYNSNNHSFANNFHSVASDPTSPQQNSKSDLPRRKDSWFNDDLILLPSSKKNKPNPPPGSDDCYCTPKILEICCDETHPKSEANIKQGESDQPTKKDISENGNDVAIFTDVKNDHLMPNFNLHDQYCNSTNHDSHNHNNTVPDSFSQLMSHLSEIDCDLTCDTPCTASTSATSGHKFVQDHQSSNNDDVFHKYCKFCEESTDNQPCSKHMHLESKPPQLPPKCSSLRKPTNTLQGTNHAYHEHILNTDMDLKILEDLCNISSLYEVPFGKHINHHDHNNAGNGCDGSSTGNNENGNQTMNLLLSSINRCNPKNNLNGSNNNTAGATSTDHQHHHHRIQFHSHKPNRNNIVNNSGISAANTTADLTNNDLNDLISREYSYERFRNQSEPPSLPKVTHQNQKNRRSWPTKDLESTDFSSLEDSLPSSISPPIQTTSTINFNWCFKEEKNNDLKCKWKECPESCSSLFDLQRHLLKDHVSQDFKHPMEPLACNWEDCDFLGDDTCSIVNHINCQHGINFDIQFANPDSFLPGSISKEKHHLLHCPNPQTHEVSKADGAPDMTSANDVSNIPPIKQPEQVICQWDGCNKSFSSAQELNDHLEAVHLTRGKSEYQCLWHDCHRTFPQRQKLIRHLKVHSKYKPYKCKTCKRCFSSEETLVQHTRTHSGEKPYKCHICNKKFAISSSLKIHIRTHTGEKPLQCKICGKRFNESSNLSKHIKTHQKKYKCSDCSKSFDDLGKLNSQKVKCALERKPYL
Procedure, shortened: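 Using PURExpress in vitro transcription/translation, GST-tagged yeast transcription factors were made in full-length or DNA-binding-domain form. These were applied at about 100-200 nM to double-stranded universal all-10-mer Agilent arrays, and bound protein was detected with fluorescent anti-GST. Scans were normalised with masliner before the Universal PBM Analysis Suite assigned E-scores to ungapped eight-base words pooled with their reverse complements.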

| Sequence | PBM E-score |
| --- | --- |
| TGATTGAA | 0.154 |
| ACGGTGAC | -0.0408 |
| CTCGTCAC | 0.099 |
| CTGGTACC | 0.286 |
| CTAGTAGC | -0.168 |
| ACAATGGA | 0.159 |
| CGGTTGTA | 0.153 |
| ACCGCAAA | 0.205 |
| GGGTTACC | 0.463 |
| ATAGGGTG | 0.214 |
| CGAGGTCC | 0.0996 |
| GCGGGCGA | -0.105 |
| AGGGTATA | 0.407 |
| AACCGCGA | 0.367 |
| CCCCCTAC | -0.32 |
| CTTCAGTA | 0.0193 |
| AACCCGAA | 0.327 |
| ACCTTGAA | 0.337 |
| CAGGTTGG | 0.0671 |
| CACCTTAG | 0.245 |
| AGGTCGTG | 0.353 |
| CCGGCGCC | -0.114 |
| CCGGTACC | 0.414 |
| GAGTCTTA | -0.368 |
| GCCAGACA | 0.0344 |

| Sequence | PBM E-score |
| --- | --- |
| GTTACAAC | 0.291 |
| ACGGGTCG | 0.116 |
| GAACCGGA | 0.0894 |
| GGGTTGTA | 0.35 |
| AAAACCCA | 0.258 |
| AAATCACT | 0.0213 |
| GAGGTTCA | 0.254 |
| CCAGTGTA | -0.00071 |
| GGCCCTAC | 0.0088 |
| ACTGCGCA | -0.0699 |
| GGAGGTCA | 0.136 |
| ACCTGAAT | 0.136 |
| AGCTGTAG | -0.0501 |
| GGGGTCAC | 0.428 |
| CGGGTTGA | 0.24 |
| CGAGAGGA | -0.0403 |
| GATAACCA | 0.426 |
| AGGTTGCA | 0.299 |
| GAAGGTTA | 0.437 |
| GAGTAGGA | -0.289 |
| GCGGGTCC | -0.0967 |
| AATCAGCA | -0.0933 |
| ACTCGAGG | 0.0452 |
| TAGGGTCA | 0.408 |
| AGGTTGCG | 0.333 |

| Sequence | PBM E-score |
| --- | --- |
| TCCTCACA | 0.0409 |
| CTAACCCC | 0.178 |
| CAACCAAA | 0.213 |
| CTTAACCC | 0.387 |
| ATACCCTG | 0.306 |
| CAGGTCAG | 0.0791 |
| ACAACCAA | 0.267 |
| GACCAGTA | 0.0618 |
| ACCCACAG | 0.2 |
| AATCGTCG | -0.21 |
| ACTCAGAG | 0.11 |
| GGGAAAAC | -0.241 |
| ACGCATTA | 0.12 |
| AGAGATTA | -0.0587 |
| AGGCTAGA | -0.15 |
| AACCCTGA | 0.461 |
| ATCTCACC | -0.0161 |
| TAAAGGGA | 0.145 |
| CCCTCGAG | 0.159 |
| CGGAACCG | 0.169 |
| ACCTTTCA | 0.257 |
| AACCCACG | 0.156 |
| ACACCTAA | 0.0902 |
| GAACCCAA | 0.152 |
| AAAAAGGG | 0.243 |

| Sequence | PBM E-score |
| --- | --- |
| GGGAAACC | 0.324 |
| CTCTGCAG | -0.126 |
| CTCGAAGA | 0.0261 |
| AAACCACG | -0.0205 |
| GTTATAAA | 0.279 |
| ACCCTCGG | 0.329 |
| CCGGTTAC | 0.398 |
| CGGGTATA | 0.317 |
| AATTCTTG | -0.0794 |
| ACCCTACG | 0.361 |
| AAGGGTCC | 0.274 |
| AGTTCAGG | 0.0101 |
| GCCGGTTA | 0.33 |
| GGGTCCAC | -0.0924 |
| AGCAGAAT | 0.0481 |
| AATACCCA | 0.158 |
| AGAACCCC | 0.294 |
| ACGTAAGG | -0.112 |
| ATGGGTTA | 0.455 |
| AAGACTTA | -0.0811 |
| CCGTTTGC | 0.0589 |
| ATGACCGC | 0.302 |
| AAGGTCAC | 0.417 |
| TACCTCCA | 0.303 |
| CGACCACC | 0.15 |

| Sequence | PBM E-score |
| --- | --- |
| ATACGGCA | 0.0784 |
| CTCCGAAC | -0.196 |
| ATTACCTA | 0.216 |
| CGGTTGCA | -0.0132 |
| ACGGTTAC | 0.411 |
| GGGGTATA | 0.182 |
| CTACCAAG | 0.0784 |
| CACCCACA | 0.168 |
| ATGGGTTG | 0.234 |
| CGCCAGCG | -0.255 |
| GTATTCAA | 0.123 |
| GATAGAGC | -0.0954 |
| AGTTATGC | 0.0469 |
| CATGACCG | 0.177 |
| AATGTCTA | 0.00891 |
| CTAATGGC | 0.134 |
| GGGTACCA | 0.4 |
| CCAGGTTA | 0.382 |
| AAAGGGTG | 0.247 |
| ATCCTTTG | 0.161 |
| GCTAACCC | 0.32 |
| AAAGGTCC | 0.245 |
| ACGTTACA | -0.0394 |
| CGTCTCAC | -0.107 |
| AGAAGAGA | -0.205 |

| Sequence | PBM E-score |
| --- | --- |
| ACGGTCAG | 0.0381 |
| CGCAACCG | 0.281 |
| GATACCAC | 0.183 |
| AACGGTTC | 0.107 |
| ATCCCTAC | -0.023 |
| GACCATAA | 0.287 |
| AACCTAAA | 0.356 |
| TAACCTAA | 0.399 |
| AGCCACAG | -0.199 |
| AAATCCTC | -0.279 |
| GCAGCACA | -0.0816 |
| GGCGTACC | 0.0458 |
| ACCTCGTC | 0.0929 |
| GATGGGCC | -0.145 |
| AGATGCGG | 0.0772 |
| AGTCAGGC | -0.101 |
| CCTCAATC | 0.158 |
| CATAACAG | -0.0694 |
| AAACTTCT | 0.0376 |
| TCACAGAA | -0.00307 |
| GGTTGTAC | 0.336 |
| AACCCCCA | -0.0716 |
| CCGTAACG | 0.0821 |
| GAGGGGTA | 0.245 |
| ATTCTCTG | -0.159 |

| Sequence | PBM E-score |
| --- | --- |
| CCGGAGGA | -0.228 |
| GAAACCAC | 0.116 |
| ATGCAGTG | -0.0561 |
| TTGCTAAA | -0.0992 |
| CGGGTGTA | 0.0123 |
| CCAACCCG | 0.148 |
| GTTATAAC | 0.401 |
| TAGACATA | 0.0776 |
| CGTCCATA | 0.125 |
| ACACCAGT | -0.0248 |
| CTGATAAA | 0.121 |
| ACCTTATG | 0.314 |
| ACCCTCTC | 0.121 |
| ACCCAAGA | 0.152 |
| GGTGGTTA | 0.433 |
| CGGGTTAG | 0.0706 |
| CACCGGTA | 0.188 |
| ACAGATCT | -0.0411 |
| GGTCATAA | 0.379 |
| AACGGTCA | 0.324 |
| CTGGTAAC | 0.255 |
| CCCCTTGC | -0.0145 |
